This is a sample that favours compounds with a hit; in the whole collection about 3.6% have one here.
Peg3 prom inh-1 = Peg3 promoter-driven luciferase inhibitors, primary screen, cell-based, HeLa, luciferase luminescence. inhibition, % at 20 µM. HeLa PEG-Prom luciferase reporter, overnight. 360,000 compounds, 1.7% hits;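 active = inhibition of at least 50% at 20 µM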
KKLEB cytotox = cytotoxicity in KKLEB CF airway cells, primary screen, cytotoxicity control for CF NF-kB inhibitor project, cell-based, uHTS, fluorescence assay plates; activity change (cytotoxicity), % at 5 µM; 360,000 compounds, 0.36% hits; KKLEB CF airway cells viability, ATPlite luminescence, overnight; hits give low values; cells stimulated with P. aeruginosa culture filtrate; AID 602141, 2011;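 active = corrected activity change at or below -50% at 5 µM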
LGR2 antag = inhibitors of bursicon-induced LGR2 CRE-luciferase signal, primary screen, cell-based, HEK293, CRE-luciferase reporter, bursicon stimulation; bursicon-stimulated, 4 h; inhibition, % at 9.99 µM; 380,000 compounds, 0.35% hits;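 active = drop in luminescence signal, shown as inhibition above about 50% in the replicate tests, limit read from the data, passing the limit was not always enough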;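 note: agonist challenge used bursicon conditioned medium at about half maximal strength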
Mdm2 MdmX PPI = inhibitors of human Mdm2-MdmX association, primary screen, cell-based, luminescence, split luciferase, SaOS-2, uHTS; Protein Mdm4 (Homo sapiens) + E3 ubiquitin-protein ligase Mdm2 (Homo sapiens), …; SaOS-2 split-luciferase Mdm2/MdmX complementation; inhibition, % at 8 µM; 330,000 compounds, 3% hits; AID 485346, 2010;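 active = inhibition of at least 50% at 8 µM in the primary screen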
Target sequence (O15151 whole entry, looked up): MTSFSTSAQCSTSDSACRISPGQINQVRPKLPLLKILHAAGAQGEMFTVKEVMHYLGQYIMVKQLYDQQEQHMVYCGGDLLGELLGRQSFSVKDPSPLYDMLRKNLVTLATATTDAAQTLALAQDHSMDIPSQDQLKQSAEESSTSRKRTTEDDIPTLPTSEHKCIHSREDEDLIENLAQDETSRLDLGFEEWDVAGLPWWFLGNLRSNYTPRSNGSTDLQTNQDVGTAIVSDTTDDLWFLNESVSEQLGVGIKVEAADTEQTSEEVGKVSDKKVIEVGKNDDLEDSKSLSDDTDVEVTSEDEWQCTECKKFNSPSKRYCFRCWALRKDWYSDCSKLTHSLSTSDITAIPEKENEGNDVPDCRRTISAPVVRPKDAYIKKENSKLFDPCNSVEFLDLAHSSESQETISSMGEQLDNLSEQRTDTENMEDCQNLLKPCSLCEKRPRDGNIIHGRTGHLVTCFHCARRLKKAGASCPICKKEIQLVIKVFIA
Target sequence (Q00987 whole entry, looked up): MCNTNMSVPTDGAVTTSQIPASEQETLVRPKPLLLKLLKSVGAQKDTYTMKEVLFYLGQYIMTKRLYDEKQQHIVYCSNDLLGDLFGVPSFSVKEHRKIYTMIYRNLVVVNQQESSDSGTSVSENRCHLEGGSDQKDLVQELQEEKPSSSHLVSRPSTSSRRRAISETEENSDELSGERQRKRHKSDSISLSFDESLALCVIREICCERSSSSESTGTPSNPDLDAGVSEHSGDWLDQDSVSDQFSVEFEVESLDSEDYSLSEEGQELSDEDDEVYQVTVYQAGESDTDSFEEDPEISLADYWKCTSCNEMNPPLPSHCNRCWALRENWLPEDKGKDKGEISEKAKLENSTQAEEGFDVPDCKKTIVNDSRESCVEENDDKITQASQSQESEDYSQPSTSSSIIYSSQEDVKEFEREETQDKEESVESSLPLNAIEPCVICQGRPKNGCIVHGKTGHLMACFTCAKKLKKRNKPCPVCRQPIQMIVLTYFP
HSP90 inh = HSP90 inhibitors, primary screen, cell lysate, luminescence | Rabbit reticulocyte lysate, luciferase refolding luminescence, 3 h | inhibition, % at 5.6 µM | 290,000 compounds, 0.91% hits | AID 1789, 2009;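 active = inhibition above the screen-wide mean plus 3 SD, computed separately per campaign, cut at about 16% in these data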;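 note: inhibitors lower the luminescence because luciferase stays unfolded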
CF NFkB inh = inhibitors of PAF-induced NF-kB signaling, primary screen, cell-based, GFP fluorescence, uHTS; KKLEB NF-kB-GFP reporter, GFP fluorescence overnight; inhibition, % at 5 µM; 360,000 compounds, 0.86% hits; AID 588850, 2011;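 active = at least 50% inhibition at 5 µM, scaled per plate between neutral and stimulator controls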;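 note: PAF is a Pseudomonas aeruginosa culture filtrate used as stimulus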
Mdm2 MdmX conf = Mdm2-MdmX complex disruptors, retested hits, confirmation, luminescence, single concentration; shares compounds with Mdm2 MdmX PPI; Mdm2-MdmX binding, luminescent assay; inhibition, % at 8 µM; 10,000 compounds, 55% hits; in the data active = inhibition above about 40%
FLuc counter = full-length luciferase signal inhibition, confirmation, counter-screen for Mdm2/MdmX interaction inhibitor project, cell-based, single concentration, SaOS-2. shares compounds with Mdm2 MdmX PPI. SaOS-2 full-length luciferase counterscreen, luminescence. inhibition, % at 8 µM. 6,200 compounds, 77% hits. AID 504607, 2011;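 active = mean inhibition at 8 µM reaching about 37%, which flags the compound as non-specific, limit read from the data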;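 note: p53-null SaOS-2 cells with luciferase driven by a doxycycline-inducible promoter; compound on cells about two nights before reading with doxycycline added after day one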
Peg3 prom inh-2 = Peg3 promoter reporter inhibitors, retest, confirmation, cell-based, HeLa, luciferase reporter, single concentration | shares compounds with Peg3 prom inh-1 | HeLa PEG-Prom luciferase reporter, luminescence, overnight | inhibition, % at 20 µM | 1,300 compounds, 84% hits | AID 602417, 2012;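 active = at 20 µM dose, 40% or more inhibition averaged across four replicates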
Numbers stand for hits; – = inactive; · = no result shown.

SMILES	Peg3 prom inh-1	KKLEB cytotox	LGR2 antag	Mdm2 MdmX PPI	HSP90 inh	CF NFkB inh	Mdm2 MdmX conf	FLuc counter	Peg3 prom inh-2
Cc1ccc(Cl)cc1Nc1nc(-c2sc(NC(=O)c3ccco3)nc2C)cs1	90	–	–	81	–	–	–	·	88
COc1ccc(NC(=O)c2cc(-c3cccnc3)nc3ccc(C)cc23)cc1OC	–	–	–	·	–	–	·	·	·
c1ccc(-c2noc(-c3ccc4c(c3)OCO4)n2)nc1	87	–	·	83	41	–	86	–	81
C/C(=N\N=C(N)N)c1ccc(Cl)c(Cl)c1	105	–	–	56	–	–	–	·	83
COc1ccc(CNCCC(c2ccccc2)c2ccc(OC(C)C)cc2)cc1OC (stereo unspecified)	100.8	–	–	75.0	–	–	–	·	96.7
COCCn1c(C)cc(C2=NNC(=NC3CC3)SC2)c1C	104.4	–	94.1	94.7	70.4	–	93.8	53.1	95.3
CCOC(=O)N1CCN(S(=O)(=O)c2ccc(C(=O)Nc3nc4ccc(F)cc4s3)cc2)CC1	55	–	–	55	–	–	–	·	–
COc1ccccc1NC(=O)N1CC(=O)N2[C@H](C1)[C@H](c1ccc(-c3ccc(C)cc3)cc1)[C@@H]2CO	·	·	–	·	·	·	·	·	·
O=C(N/N=C\c1c(O)ccc2ccccc12)c1cncc(Br)c1	65	–	–	83	–	–	76	–	60
CO[C@H]1CC[C@H]2CCOc3ccc(C#N)cc3C(=O)N(C)[C@@H](C)C(=O)N(C)C[C@H]1O2	·	·	–	·	·	·	·	·	·
CCOc1ccc(NC(=O)Nc2cc(OCC(F)(F)F)cc(OCC(F)(F)F)c2)cc1	–	–	–	–	–	–	·	·	·
COc1ccc(C(O)(CC(C)C)C(CN2CCOCC2)c2ccccc2)cc1 (stereo unspecified)	70.9	–	–	77.4	–	–	77.3	–	73.2
Cc1c(CCOC(=O)C23CC4CC(CC(C)(C4)C2)C3)sc[n+]1CC(=O)c1ccccc1	54	–	–	54	–	–	–	·	91
COCC(=O)N(C[C@@H]1N[C@@H](CO)[C@@H]1c1ccc(C2=CCCCC2)cc1)C(C)C	·	·	–	·	·	·	·	·	·
Cc1noc(C)c1NC(=O)Nc1ccc2c(c1)CC(=O)N([C@H](C)CO)C[C@H](C)[C@H](CN(C)Cc1ccccc1)O2	·	·	–	·	·	·	·	·	·
CCC1(c2ccccc2)NC(=O)N(CC(=O)Nc2cc(S(=O)(=O)N3CCCCCC3)ccc2OC)C1=O (stereo unspecified)	54	–	–	51	·	–	43	78	70
C[C@@H]1CN([C@@H](C)CO)C(=O)c2cc(NS(=O)(=O)c3cn(C)cn3)ccc2O[C@@H]1CN(C)Cc1ccc(C(=O)O)cc1	·	·	–	·	·	·	·	·	·
CC(C)c1cn(CC[C@@H]2CC[C@H](NS(=O)(=O)c3ccc(Cl)cc3)[C@H](CO)O2)nn1	·	·	–	·	·	·	·	·	·
COc1cccc(Nc2nc(C(N)CC(C)C)cs2)n1 (stereo unspecified)	–	–	–	·	·	–	·	·	·
Cc1ccc2sc(N(CCCN(C)C)C(=O)c3ccc(S(=O)(=O)N4CCc5ccccc5C4)cc3)nc2c1C	59	–	–	98	·	–	75	51	57
Cc1ccc(Cc2cnc(NC(=O)c3ccco3)s2)cc1	–	–	·	–	–	–	·	·	·
CCCC(=O)NC(c1ccccc1Cl)c1ccc2cccnc2c1O (stereo unspecified)	52.9	–	–	86.8	–	–	88.8	53.0	61.9

Compound activity deposited in PubChem BioAssay by several laboratories.
